The source of these data is PubChem BioAssay (NCI).

About 83,000 compounds went through this panel and 20% of them were active in at least one assay; those are over-represented in the sample as a whole.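 Results are percent growth after 48 hours of single-concentration exposure. 100 means growth as in untreated cells, lower positive values show inhibition; negative values down to -100 show cell death.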 Unmarked numbers belong to inactive results. Activity calls are given as the source filed them. The calls were made as follows: active = growth percent below 10; inactive = the rest.

In this experiment the test system is MDA-MB-468 breast. The experiment can be described thus: NCI-60 one-dose screen, 48 h (100 = growth as untreated, 0 = no growth, -100 = all killed). The note with it: 10 µM unless noted.
In the case of `CN1CCN(Cc2ccc(NC(=O)c3[nH]ncc3Nc3ncnc4[nH]ccc34)cc2)CC1`, the growth was -51.8% (active).
Under `O=C(Nc1ccncc1)C(=O)c1cn(S(=O)(=O)c2cccc(Cl)c2F)c2ccccc12` stands 33%; under `COC(=O)C1CCc2sc3ncnc(Nc4cn[nH]c4C(=O)Nc4ccc(CN5CCN(C)CC5)cc4)c3c21` (stereo not given), 37.3%; under `Cc1c(C)c2c(c(C)c1OC(=O)CCC(=O)[O-])CCC(C)(CCCCCCCCCCC[P+](c1ccccc1)(c1ccccc1)c1ccccc1)O2` (stereo not given), -70.4% (active).
`COc1cc(OC)c(S(N)(=O)=O)cc1C(=O)/C=C/c1ccc(C)cc1`: the growth was -36.2% (active).
Take `COC(=O)C(Cc1ccccc1)NS(=O)(=O)/N=C1\NC(=O)NC1=C(Cl)Cl` (stereo not given): the growth was 16.3%.
Regarding `COc1ccc(-c2nc(N3CCN(C(=O)C4CCCCC4)CC3)c3c4c(sc3n2)CCCC4)cc1`, the growth was -17.4% (active).
Under `CCOC(=O)c1nnn(-c2no[n+]([O-])c2-c2ccc(OC)cc2)c1COc1cccc2cccnc12` stands 33.6%.
As to `O=C=NC(c1ccccc1)(c1ccccc1)c1ccccc1`, the growth is 118%.
Turning to `Cc1nn(-c2ccccc2)c(N2CCOCC2)c1-c1nc2ccc([N+](=O)[O-])cc2[nH]1`, the growth was 94.3%.
Under `N#Cc1nc(-c2ccc(Cl)cc2)oc1S(=O)(=O)N1CCN(c2ccc(F)cc2)CC1` stands 105%; under `COc1cccc(NC(=O)c2sc3nc(C)c(C(=O)c4ccccc4)cc3c2N)c1`, 62.1%.
The figure for `c1cc2ccc1CNCCN1CCNCc3ccc(cc3)Oc3ccc(cc3)CNCCN(CCNCc3ccc(cc3)O2)CCNCc2ccc(cc2)Oc2ccc(cc2)CNCC1` is -77.6% (active).
The figure for `COc1ccc(-c2nnc3n(C)c(=O)c4ccccc4n23)cc1N` is -6.61% (active).
On to `COCCCNc1nc(NC(=O)c2cc(Br)cc(C(F)(F)F)c2)cc(-c2cccnc2)n1`, for which the growth was 82.8%.
Take `O=c1cc(-c2ccccc2)[nH]c2ccccc12`: the growth was 59.5%.
In the case of `C[C@]12CC[C@@H]3c4cc(OC(F)F)c(O)cc4CC[C@H]3[C@@H]1CC[C@@H]2OS(N)(=O)=O`, the growth is -18.9% (active).
The figure for `COc1cc(C(=O)c2cc(C(C)=O)c3cccc(C)n23)cc(OC)c1OC` is 15.4%.
The figure for `Cc1[nH]nc2ncc(C#Cc3cncc(C(=O)Nc4ccc(CN5CCN(C)CC5)c(C(F)(F)F)c4)c3)cc12` is 26.1%; for `CCCCCCN(CCCCCC)CCC(O)c1ccc2ccccc2c1` (stereo not given) it is 18.6%.
Under `N#Cc1c(NC(=O)c2ccc(F)c(Cl)c2)sc2c1CCC(=O)C2` stands -20% (active); under `COc1ccc(Nc2nc(SCC(C)C)nc(-c3ccc(F)cc3)c2C#N)cc1`, 32.6%; under `CCCCCCCCCCOC(c1ccccc1)c1ccccc1`, 92.1%.
In the case of `Fc1ccc2nc(-c3nc(-c4ccccc4)n4ccccc34)[nH]c2c1`, the growth is -68.1% (active).
As for `N#Cc1c(-c2ccc(Cl)cc2)nc(NCCO)[nH]c1=O`, the growth is 119%.
On to `COc1cc(/C=N/NC(=O)Cn2c(-c3ccc(C)o3)nc3ccccc32)ccc1OCc1ccccc1`, for which the growth was 76.6%.
As for `COC(=O)[C@H]1[C@H]2C[C@@H]3c4[nH]c5cc(OC)ccc5c4CCN3C[C@H]2C[C@@H](OC(=O)/C=C/c2cc(OC)c(OC)c(OC)c2)[C@@H]1OC`, the growth is 9.21% (active).
The figure for `CC1C(c2ccccc2)OCCN1C(=S)Nc1ccc(S(=O)(=O)N2CCCCC2)cc1` (stereo not given) is 80.4%; for `Brc1ccc(-c2[nH]ncc2-c2c[nH]c3ccccc23)cc1` it is 99.5%; for `C(=C1c2ccccc2-c2ccccc21)c1ccncc1` it is 0.207% (active).
The figure for `O=[N+]([O-])C1C(c2ccccc2)C12c1ccccc1-c1ccccc12` (stereo not given) is -26% (active).
As for `CC(C)c1ncc([N+](=O)[O-])n1C`, the growth is 104%.
Take `CCOc1cc(/C=N\NC(=O)C[N+](C)(C)C)ccc1O`: the growth was 123%.
Regarding `O=c1c2ccccc2oc2ccc(OCCCCCCN3CCCCCC3)cc12`, the growth is 20.2%.
Consider `Cc1ccc(C(=O)/C(=C\c2ccc([N+](=O)[O-])cc2)S(=O)Cc2ccc(F)cc2)cc1` (stereo not given), for which the growth is -10.3% (active).
Take `COc1cc(NCC(O)CN(CC(C)C)CC(C)C)c2ncccc2c1` (stereo not given): the growth is -19.8% (active).
On to `Cc1cnc(Nc2ccc(OCCN3CCCC3)cc2)nc1NCc1ccco1`, for which the growth was 80.8%.
The figure for `C=C(C)[C@@H]1CC[C@]2(C(=O)NC3CCCCC3)CC[C@]3(C)[C@H](CC[C@@H]4[C@@]5(C)CCCNC(C)(C)[C@@H]5CC[C@]43C)[C@@H]12` is -85.4% (active).
As for `Cc1cccnc1NC1OC(=O)c2ccccc21` (stereo not given), the growth was 103%.
The figure for `CCOC(=O)Nc1ccc(-c2nc(-c3cccc(O)c3)c(-c3ccnc(Br)c3)[nH]2)cc1` is 10.7%.
